Results filed as inconclusive are left out. Active and inactive are the calls of the source. The calls were made as follows: active = hit-call score of the fitted dose curve at least 0.9, where 1 is the maximum; inconclusive = response in the unintended direction; inactive = score below 0.9.

Chain of Nuclear receptor subfamily 1 group I member 3 (Homo sapiens) (Q14994 whole entry, looked up): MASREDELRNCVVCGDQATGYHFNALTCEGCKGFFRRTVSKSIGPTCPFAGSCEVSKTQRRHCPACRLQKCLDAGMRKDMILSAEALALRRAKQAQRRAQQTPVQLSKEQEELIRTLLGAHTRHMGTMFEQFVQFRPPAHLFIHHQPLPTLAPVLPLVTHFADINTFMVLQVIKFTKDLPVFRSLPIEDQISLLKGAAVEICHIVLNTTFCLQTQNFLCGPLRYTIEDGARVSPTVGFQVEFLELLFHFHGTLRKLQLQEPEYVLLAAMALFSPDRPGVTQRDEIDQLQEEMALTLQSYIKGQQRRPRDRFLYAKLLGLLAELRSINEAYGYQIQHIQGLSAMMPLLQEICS

The test concerns the target Nuclear receptor subfamily 1 group I member 3 (Homo sapiens) (UniProt Q14994). As to the kind of experiment: ATG_CAR_TRANS: Attagene TRANS-FACTORIAL HepG2 Assay for human Constitutive Androstane Receptor (CAR) (AID 2282969).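 Also: activators raise reporter mRNA above DMSO so AC50 marks induction.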 The settings on record: HepG2 Attagene TRANS-FACTORIAL CAR reporter. As for the experimental part: ATG_TRANS is a cell-based, multiplexed-readout assay that uses HepG2, a human liver cell line, with measurements taken at 24 hours after chemical dosing in a 24-well plate.ATG_CAR_TRANS is one of 30 assay component(s) measured or calculated from the ATG_TRANS assay. It is designed to make measurements of mRNA induction, a form of inducible reporter, as detected with fluorescence intensity signals by Reverse transcription polymerase chain reaction (RT-PCR) and Capillary electrophoresis technology.Data from the assay component ATG_CAR_TRANS was analyzed into 1 assay endpoint. This assay endpoint, ATG_CAR_TRANS, was analyzed in the positive analysis fitting direction relative to DMSO as the negative control and baseline of activity. Using a type of inducible reporter, measures of mRNA for gain-of-signal activity can be used to understand the reporter gene at the transcription factor-level as they relate to the gene NR1I3. Furthermore, this assay endpoint can be referred to as a primary readout, because this assay has produced multiple assay endpoints where this one serves a reporter gene function. To generalize the intended target to other relatable targets, this assay endpoint is annotated to the nuclear receptor intended target family, where the subfamily is non-steroidal.
Human liver HepG2 cells are transiently transfected with multiple reporter transcription units (MRTUs) in 6-well plates using FuGene 6 reagent (Roche; 3 ml FuGene/1 mg DNA). The MRTU constructs are regulated by a cis-regulating element (promoter). […] A major difference between the CIS and TRANS system is that in CIS activities of endogenous TFs are measured, whereas the TRANS assay evaluates changes in activities of exogenous, chimeric NR-Gal4 proteins. […] At the end of 24 hour incubation, total RNA was isolated using TriZol reagent (Invitrogen). The isolated RNA is then reverse-transcribed using oligo(dT) primer and Mo-MLV reverse transcriptase (Invitrogen) with DNAse I (Ambion) treatment for 30 min. The one-tenth of the produced cDNA was amplified by PCR using Taq DNA polymerase (Invitrogen) and two reporter sequence-specific primers. The PCR products were fluorescently labeled by primer extension with 6-arboxyfluorescein (6-FAM) 5'-labeled reporter sequence-specific primer (2 min at 95 C, 20 s at 68 C and 10 min at 72 C) and these products were digested with 5U of HpaI (New England Biolabs) for 2h at 37 C. The fragments were purified using Qiaquick PCR columns (Qiagen), analyzed on an ABI 3130xL genetic analyzer (Applied Biosystems) with peak positions identified by using a set of X-rhodamine (ROX)-labeled MapMarker1000 molecular weight standards (BioVentures). The raw capillary electrophoresis data was processed using Attagraph software (Attagene).
Take `CC(=O)OCCc1ccccc1`: the result was inactive.
Same read-out and setting: the result for `CCCCC(CC)COC(=O)/C=C/c1ccc(OC)cc1` (stereo not given) reads “inactive”; that for `O=C1CCCN1C1CCCCC1`, “inactive”; that for `O=C(C=Cc1ccccc1)OCCc1ccccc1`, “inactive”.
Same read-out and setting: then `CC1=C(O)C(=O)C(C)O1` (stereo not given), with “inactive”; and `CN(C)c1ccc2nc3ccc(=[N+](C)C)cc-3sc2c1`, with “inactive”; and `CCN1CCCC1=O`, with “inactive”.
For the compound `CCc1cccc(C)c1N(C(=O)CS(=O)(=O)O)C(C)COC` (stereo not given), the outcome was inactive.
In the case of `C=C(C)C1CC=C(C)CC1` (stereo not given), the compound was classed as inactive.
Same read-out and setting: the result for `CC(CC=O)CC(C)(C)C` (stereo not given) reads “inactive”; that for `CCCCC1CCC(=O)O1` (stereo not given), “inactive”; that for `Cc1ccc2c(c1)CCCN2`, “inactive”.
Turning to `Oc1ccc(-c2ccccc2)c(Cl)c1`, the call was inactive.
Still for that read-out and setting: the result for `[Cl][Sc]([Cl])[Cl]` reads “inactive”; that for `CC(C)c1cccc(C(C)C)c1N`, “inactive”; that for `Cc1noc(NS(=O)(=O)c2ccc(N)cc2)c1C`, “inactive”.
On the same count and under the same terms, the result for `C[Si]1(C)O[Si](C)(C)O[Si](C)(C)O[Si](C)(C)O[Si](C)(C)O1` reads “inactive”; that for `O=C(Cl)c1ccc(C(=O)Cl)cc1`, “inactive”; that for `CCCCCCCO`, “inactive”.
Take `CC(C)CCCCCOC(=O)CS`: the compound was classed as inactive.
Same read-out and setting: then `c1ccc(Nc2cccc3ccccc23)cc1`, with “inactive”; and `CCCSSCCC`, with “inactive”.
Same read-out and setting: the result for `CC(C)c1ccc(O)c(C(C)C)c1` reads “inactive”; that for `CCC(C)(O)CCCC(C)C` (stereo not given), “inactive”; that for `CC1CCC(=O)C1=O` (stereo not given), “inactive”.
For `CCCCCCOc1ccc(N)cc1`, the compound was classed as inactive.
Same read-out and setting: the result for `Fc1ccc(Br)cc1` reads “inactive”.
Take `CCCCC(=O)O`: the compound was called inactive.
Turning to `CCCCOC(=O)CCC(C)=O`, the compound was classed as inactive.
Take `Nc1cccc(N)n1`: the call was inactive.
For the compound `COC(OC)(C(=O)c1ccccc1)c1ccccc1`, the compound was classed as inactive.
Still for that read-out and setting: the result for `CC1=NN(c2ccc(S(=O)(=O)O)cc2)C(=O)C1N=Nc1ccccc1` (stereo not given) reads “inactive”; that for `O=C1CCCCCCCCCCCN1`, “inactive”.
Same read-out and setting: the result for `CC(=O)CCC1=C(C)CCCC1(C)C` reads “inactive”.
On the same count and under the same terms, the result for `CC(=O)CC(=O)Nc1ccccc1C` reads “inactive”; that for `O=C(Oc1ccccc1)c1ccccc1O`, “inactive”.
In the case of `C=Cc1ccc(OC(C)=O)cc1`, the outcome was inactive.
As for `C=CC(=O)O[C@H]1C[C@@H]2CC[C@@]1(C)C2(C)C`, the half-maximal activity concentration (AC50) (commonly the concentration at which the activity in the assay is half-maximal) was 162 µM (active).
Turning to `Cn1ccnc1`, the call was inactive.
Still for that read-out and setting: the result for `CCC1(C)C(=O)N(Cl)C(=O)N1Cl` (stereo not given) reads “inactive”.
